# Shiga toxin inh = Shiga toxin inhibition; inhibition, % at 38.7 µM; AID 2315; Vero cells, Shiga toxin protein synthesis inhibition reporter; 290,000 compounds, 9.2% hits; in the data active means inhibition mostly above about 28%, no sharp cut-off; inactive means mostly below about 43%
# LmPK inhibitor = blocks Leishmania mexicana pyruvate kinase activity. AID 1721. 290,000 compounds, 0.37% hits. Q27686. purified LmPK, Kinase-Glo ATP luminescence, 1 h. Potency, µM (highest dose often 57.5 µM), hits mostly inhibitors
# Target sequence (Q27686 whole entry, looked up): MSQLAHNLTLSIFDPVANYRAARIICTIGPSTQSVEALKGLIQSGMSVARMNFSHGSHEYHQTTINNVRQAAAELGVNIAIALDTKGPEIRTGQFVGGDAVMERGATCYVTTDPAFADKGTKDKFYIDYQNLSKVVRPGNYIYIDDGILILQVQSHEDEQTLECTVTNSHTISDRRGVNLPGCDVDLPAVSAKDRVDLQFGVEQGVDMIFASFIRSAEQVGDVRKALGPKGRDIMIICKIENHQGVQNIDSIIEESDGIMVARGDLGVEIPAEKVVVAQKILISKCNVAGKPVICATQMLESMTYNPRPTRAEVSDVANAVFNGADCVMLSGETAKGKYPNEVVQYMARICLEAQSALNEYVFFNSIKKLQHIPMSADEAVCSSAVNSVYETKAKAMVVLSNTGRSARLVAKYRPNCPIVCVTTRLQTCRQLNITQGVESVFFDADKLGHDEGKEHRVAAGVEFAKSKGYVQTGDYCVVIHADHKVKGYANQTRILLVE
#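 Purified LmPK (0.1 nM) with 0.5 mM PEP and 0.1 mM ADP in imidazole buffer pH 7.2 with MgCl2/KCl, 1 h at room temperature. ATP formed was read by luciferase luminescence and normalized to no-enzyme and uninhibited controls.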
# Pf growth 48h = P. falciparum growth inhibition at 48 hours (one generation) | P. falciparum luciferase growth in erythrocytes, 48 h | Potency, µM (titrated, usually from 28.7 µM), most hits filed as inhibitors | 310,000 compounds, 5.9% hits | AID 504832
#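 A one-generation exposure of luciferase-tagged malaria parasites in RPMI 1640/Albumax erythrocyte culture, 37 C and 5% CO2. Inhibition is inferred from decreased luminescence after adding detection reagent.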
# CHX counter = counter-screen for Shiga toxin inhibitors: cycloheximide protein synthesis inhibition; cell reporter, cycloheximide protein synthesis inhibition counterscreen; max response, %; 300,000 compounds, 12% hits; in the data active means max response mostly above about 13%, no sharp cut-off; inactive means mostly below about 14%; further: read at 38.3 µM for the half of the compounds with a filed dose
# Pf growth 96h = inhibits malaria parasite growth, 96 h; Potency, µM (series often up to 28.7 µM), actives largely listed as inhibitors; AID 504834; 320,000 compounds, 6.9% hits; P. falciparum luciferase reporter growth, 96 h
#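 P. falciparum expressing integrated firefly luciferase, in erythrocytes at 2% hematocrit, 0.05% parasitemia, incubated with compounds 96 h at 37 C, 5% CO2. Growth inhibition read as loss of luminescence; two-generation exposure targets delayed-death apicoplast inhibitors.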
# Hits are given with their value; n = inactive; u = inconclusive; x = not tested or not shown; + = active, no number; [ ] = dose if it differs, or a comment. An excerpt weighted towards active compounds, which were near 22% of everything screened. Unless noted, the call rests on the fitted dose curve; in most records, active means well fitted inhibition curve with a large enough effect; inconclusive means small, poorly fitted or top-dose-only effect, or another doubt; inactive means no such curve, though single readings can be large or run the other way.
SMILES,Shiga toxin inh,LmPK inhibitor,Pf growth 48h,CHX counter,Pf growth 96h
CCOC(=O)c1c(-n2cccc2)sc2c1CCCC2=O,n,n,n,n,n
CC(=O)c1cccc(NC(=O)Cc2ccc3c(c2)CCCC3)c1,n,n,n,n,n
CC(C)(C)c1ccc(S(=O)(=O)N2CCC(CO)(CC3CCCCO3)CC2)cc1 (centres undefined),n,n,2.3µM,n,u
Cc1ccc(CNC2CCCCC2)s1,n,n,n,n,u
COc1ccc(-c2cn[nH]c2N)cc1,n,n,n,n,x
CCOC(=O)CSC1=C(C#N)C(c2ccco2)C(C(=O)Nc2cccc(C(F)(F)F)c2)=C(C)N1 (centres undefined),n,n,10µM,n,n
O=C(CCNc1ccccc1)c1ccc2c(c1)OCO2,71,n,n,63,n
COC(=O)c1[nH]c2ccccc2c1NC(=O)CN1CCN(c2cccc(Cl)c2)CC1,n,n,3.3µM,n,n
COc1ccc(CNC(=O)C/C(C)=N/NC(=O)c2ccc(OC)cc2OC)cc1,47,n,n,n,n
Cc1ccc(N=C2NC(=O)S/C2=C\c2ccco2)cc1,49,n,u,18,u
COc1ccccc1N(CC(=O)NCCSc1ccc(Cl)cc1)S(C)(=O)=O,n,n,n,n,u
Cc1cc2oc(=O)cc(-c3cc4ccccc4o3)c2cc1O,n,n,7.4µM,n,2.6µM
Cc1ccccc1C(=O)N/N=C/c1cccc2ccccc12,46,n,u,16,u
N/C(=N\OC(=O)COc1ccc2ccccc2c1Br)c1cccnc1,103,n,n,16,n
CCOCCCNC(=O)/C=C1\Sc2ccccc2N(Cc2ccccc2F)C1=O,131,n,n,32,u
CCOc1ccccc1CN1C(=O)c2ccccc2C1C(=O)NC(C)CC (centres undefined),n,n,n,n,8.3µM
Cc1ccc(OCC(=O)Nc2cccc(-c3nnc(-c4ccccc4)o3)c2)cc1,n,n,n,n,x
COc1ccccc1NC(=O)CSc1nc2c(sc3ccccc32)c(=O)n1CCN(C)C,n,n,n,n,u
CCOc1ccc(CCNC(=O)/C=C/c2ccco2)cc1OCC,n,n,n,n,u
O=C(NCCc1ccc([N+](=O)[O-])cc1)c1ccccc1,61.1,n,u,28.5,u
COc1ccc(Oc2ccc(-c3ccn[nH]3)cc2)cc1,77,n,n,32,n
CC(C)C[C@H]1CN=C(Nc2ccccc2)N1CCCCc1ccccc1,n,n,u,n,u
N/C(=N\OC(=O)COc1ccc2ccccc2c1Br)c1ccccn1,119,n,n,56,n[1.15 µM]
COc1cc(CN2CCN(C(C)C)C(CCO)C2)ccc1OCc1ccccc1 (centres undefined),70,n,n,30,n
CCCCOc1ccc2c(c1)C(=O)c1cc(O)ccc1-2,93,n,n,29,n
SMILES,Shiga toxin inh,LmPK inhibitor,Pf growth 48h,CHX counter,Pf growth 96h
CCCC(=O)N1CCN(c2ccc(NC(=O)c3sc4ccccc4c3Cl)cc2)CC1,n,n,u,n,4.65µM
Nc1nc(-c2ccc3c(c2)NC(=O)CO3)cs1,n,n,n,n,x
O=C1c2ccccc2C(Nc2ccc3c(c2)OCO3)N1Cc1ccco1 (centres undefined),21.2,n,n,n,u
CCOc1ccc(NC(=O)CN(C)C(=O)c2cn(-c3ccc(F)cc3)nc2-c2cccc(OC)c2)cc1OCC,x,x,12µM,x,u
C[n+]1ccc(/C=C/c2ccc(Br)cc2)cc1,n,n,0.33µM,n,1.3µM
OCCC1CN(CCCc2ccccc2)CCN1Cc1ccccc1 (centres undefined),n,n,n,n,n
N#Cc1ccccc1OCC(=O)Nc1cccc(S(=O)(=O)N2CCCCCC2)c1,x,x,13.1µM,x,u
O=C(C(=O)N1CCCCC1)c1cn(CC(=O)N2CCCCCC2)c2ccccc12,n,n,u,n,12µM
CC(C)(C)C(=O)[C@@H]1[C@@H]2C(=O)N(C3CCCCC3)C(=O)[C@@H]2[C@H]2c3ccccc3C=CN12,n,n,x,n,15µM
N#CCOc1coc(CN2CCN(c3ccccc3)CC2)cc1=O,n,n,n,n,n
O=C1C2C3c4ccccc4C(c4ccccc43)C2C(=O)N1Cc1cccnc1 (centres undefined),n,n,n,n,n
COc1cccc(CNC(=O)C2CCC(=O)N(CCc3cccc(F)c3)C2)c1 (centres undefined),n,n,n,n,n
CCOc1ccc(Cn2nnc(C(=O)NCCc3ccccc3)c2N)cc1,n,n,x,n,u
CC1Cc2ccccc2N1C(=O)CCS(=O)(=O)c1ccc2c(c1)NC(=O)CS2 (centres undefined),n,n,n,n,n
O=C(CSCc1ccccc1)Nc1cccc(C(=O)Nc2ccc(C(=O)O)cc2)c1,n,n,n,n,n
O=C(NCCN1CCOCC1)C1(C(F)(F)F)C/C(=C\CCO)CCCO1 (centres undefined),n,x,x,n,x
O=C(Nc1cc(Oc2ccccc2)cc([N+](=O)[O-])c1)C12CC3CC(C1)CC(n1cnc(Cl)n1)(C3)C2,n,n,u,n,u
Cc1nc2c(c(=O)n1CCC1=CCCCC1)c1nc3ccccc3nc1n2/N=C/c1ccco1,n,n,10.4µM,n,9.28µM
Cc1cccc(C)c1NC(=O)CN1CCCCCC1,x,x,n,x,u
CCCCCCSc1nsc(NC(=O)CC(C)C)n1,37,n,n,27,u
CC(=O)Nc1ccc(S(=O)(=O)NNC(=O)COc2ccc(C)cc2)cc1,n,n,n,n,n
COCCCN(C(C)=O)c1nc(-c2ccccc2)cs1,81.4,n,n,39.4,u
Cc1cc(C)cc(N=c2c([N+](=O)[O-])nn(-c3ccc4c(c3)OCCO4)n2O)c1,n,n,n,17,n
CCOc1ccc(NC2=NCC(=O)N2Cc2cccs2)cc1,n,n,u,n,n
CN1CCC(=NNc2ccc(S(=O)(=O)N3CCOCC3)cc2[N+](=O)[O-])CC1,n,n,n,n,n
SMILES,Shiga toxin inh,LmPK inhibitor,Pf growth 48h,CHX counter,Pf growth 96h
O=C(Nc1ccccc1)/C(=C/c1ccccc1)NC(=O)c1ccco1,n,n,n,n,n
Cc1ccc(NC(=O)/C=C/c2ccc3c(c2)OCO3)nc1,147,n,n,57,u
C#Cc1ccc([C@@H]2C=C(C(=O)OCC=C)O[C@H](OCCCCO)C2)cc1,n,n,u,n,u
Oc1ccccc1/C=N/NC1=NCCCCC1,94.8,n,n,33.7,n
COCC(=O)Nc1ccc(S(=O)(=O)N2CCCC2)cc1,n,n,n[0.00184 µM],n,n
CC(=O)N(C)c1ccc(NC(=O)N2CCOCC2)cc1,n,n,n,n,n
Cc1ccc(O)c(NC(=O)/C=C/C(=O)O)c1,n,n,u,n,n
CC1CCC(NC(=O)CN2C(=O)C3CCCN3c3ncc(Cl)cc32)CC1 (centres undefined),n,n,3.7µM,n,x

# Compound activity (PubChem BioAssay)
